Laboratory results published in the supplement of paper PMC6555819.

Tests used:
Experiment in all cases: PBM binding z-score (relative to random genomic background probes); higher = stronger binding; sequences stand for … in GC…GCGATTGACAGCGTAGAATGAAGG
[1] = tested on: FXR:RXRa (NR concentration 270 nM, RXRa partner concentration 90 nM)
Method in brief: (§1)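 Ligand-free nuclear receptor dimers were applied to custom Agilent 4×180K protein-binding microarrays whose double-stranded probes carried direct-repeat seeds, single-nucleotide variants, half-site ablations and random human genomic background sequences in 34-nt variable regions. Incubation lasted 1 h. Binding z-scores were computed against the random background probes from regression-normalized fluorescence.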

[2] = tested on: LXRa:RXRa (NR concentration 270 nM, RXRa partner concentration 90 nM)
Method in brief: as §1

[3] = tested on: LXRa homodimer (NR concentration 270 nM)
Method in brief: as §1

[4] = tested on: LXRb:RXRa (NR concentration 270 nM, RXRa partner concentration 90 nM)
Method in brief: as §1

[5] = tested on: LXRb homodimer (NR concentration 270 nM)
Method in brief: as §1

[6] = tested on: PPARa:RXRa (NR concentration 270 nM, RXRa partner concentration 90 nM)
Method in brief: as §1

[7] = tested on: PPARg:RXRa (NR concentration 180 nM, RXRa partner concentration 90 nM)
Method in brief: as §1

[8] = tested on: PPARg:RXRa 270nM:90nM, anti-RXR (NR concentration 270 nM, RXRa partner concentration 90 nM)
Method in brief: as §1

[9] = tested on: PPARg:RXRa 30nM:10nM, anti-RXR (NR concentration 30 nM, RXRa partner concentration 10 nM)
Method in brief: as §1

[10] = tested on: PPARg:RXRa 90nM:30nM, anti-RXR (NR concentration 90 nM, RXRa partner concentration 30 nM)
Method in brief: as §1

Row | Sequence | PBM binding z-score [1] | PBM binding z-score [2] | PBM binding z-score [3] | PBM binding z-score [4] | PBM binding z-score [5] | PBM binding z-score [6] | PBM binding z-score [7] | PBM binding z-score [8] | PBM binding z-score [9] | PBM binding z-score [10]
1 | TCTAGCAGGCCAGAGGGGCACTCAAGAGGTACGG | -0.239 | -0.393 | -0.689 | -0.334 | -0.644 | 0.22 | 0.662 | 1.41 | 1.64 | 1.51
2 | AGGACGAGGGCACGCTGAGTTGATAGCAGAGTAG | 0.954 | 0.423 | -0.584 | 0.138 | -1.02 | 1.45 | 1.2 | 0.43 | -0.0581 | 0.384
3 | TCATATAGGTAAACAGCTGAAAGTCCGTAAGTTA | 1.09 | 0.759 | 0.185 | 0.758 | -0.215 | 1.37 | 0.75 | 2.36 | 3.9 | 3.19
4 | CCTTACGGGTCACTGACAGGTTATTGCATTTGGA | 5.44 | 4.13 | 0.625 | 3.78 | 0.134 | 5.14 | 4.45 | 4.46 | 1.42 | 2.91
5 | ACAGAAAGGTGAGTGAAGGTAACTCAGCTGGACG | 1.15 | 0.894 | -0.288 | 0.22 | -0.612 | 1.81 | 1.25 | 1.23 | 0.0865 | 0.656
6 | CGTCCAAGGCCAAGGTCAGTGAAAGAGACTCGAA | 1.58 | 1.15 | -0.343 | 1.21 | -0.878 | 2.04 | 0.804 | 0.725 | -0.305 | 0.665
7 | CGCGAAAGGTCGGTTGAGGTGAGTATACGGATAA | 2.66 | 1.81 | -0.0594 | 1.38 | -0.0248 | 2.75 | 0.872 | 1.45 | 0.235 | 0.88
8 | GGAACGTGGGCATTCGAGTTGATAGCATGGCGAT | -0.541 | -0.612 | -0.683 | -1.02 | -1.01 | -1.09 | 0.22 | -0.631 | -0.7 | -0.858
9 | ATCTCTACGTAAAGTTCAGTGAAAGATCGATAGA | 0.641 | 1.57 | 1.36 | 1.02 | 1.16 | 1.36 | 1.04 | 2.47 | 1.02 | 1.96
10 | GCTAGTTGGTCAGTAAAAGGTCACAAACCGGTCG | 3.06 | 3.78 | 3.4 | 3.99 | 0.763 | 4.53 | 2.59 | 4.01 | 2.23 | 3.46
11 | GGAACAAGGGCATTCGAGTTGATAGCATGGCGAT | 1.63 | 1.37 | 0.0326 | 0.349 | -0.333 | 1.16 | 0.807 | 0.531 | -0.0599 | 0.199
12 | ATCTCTAGATAAGACTCAGTTCAGTGAAGAACGC | -0.0405 | -0.109 | 0.034 | -0.147 | 0.392 | -0.438 | 0.0934 | -0.337 | 0.0965 | 0.00622
13 | ATCTATAGGTAAAAGTTCAGTGAATCCCGAGGAT | 0.696 | 1.58 | 1.09 | 1.06 | 0.602 | 3.99 | 6.8 | 6.94 | 5.53 | 7.36
14 | ATCTGTAGGTAAAGATAGTTCAGTGAATGCAAAT | 0.274 | 4.33 | 0.422 | 0.986 | 0.477 | 0.733 | 0.782 | 0.571 | 0.256 | 0.391
15 | TTACCAAGGTGAGGGTCGTTGATCCCTCTGTAGA | 1.32 | 0.898 | -0.621 | 0.915 | -0.774 | 1.88 | 0.82 | 2.03 | 0.53 | 1.46
16 | GCGACTGGGGCAAAGCAGGTTACCAAAAGGTTGG | 0.475 | 0.517 | -0.168 | 0.19 | -1.32 | 1.78 | 1.11 | 1.55 | -0.194 | 0.774
17 | CGTCAAAGTTCAATTAAGGTAACGTAAAGCACGC | 6.45 | 5.3 | 3.51 | 3.7 | 2.06 | 4.58 | 4.09 | 4.67 | 1.7 | 3.44
18 | ACTGTTAGTTGACTTAGGGCAACCGATACGACGC | 0.539 | 0.575 | 0.206 | 0.367 | 1.15 | 0.0221 | 0.731 | 0.221 | 0.105 | -0.111
19 | ACTAGTTGGTCAACTGAGGTCACACACAATTCGG | 4.03 | 4.75 | 3.24 | 3.99 | 0.711 | 4.31 | 3.06 | 3.01 | 0.826 | 2.8
20 | TCTAGTGGGTCACGGAGGTCACACACGACGGGTA | 6.17 | 5.14 | 2.85 | 4.62 | 0.568 | 5.74 | 9.39 | 7.63 | 5.61 | 7.51
21 | GCGACTGGGGCAAAGCAGGTTAGCATAAGGTTGG | 0.494 | -0.573 | -0.598 | -0.43 | -1.24 | 0.977 | 1.14 | 0.948 | -0.509 | 0.412
22 | GGAACGAGGGCAAAGTTGCTAGCATCTGTCGACG | 0.659 | 0.547 | -0.512 | 0.42 | -0.761 | 2.65 | 3.83 | 5.03 | 2.76 | 5.06
23 | CAAACTAGGTCAAGAGGTCAACGTCCGCTTCCCG | 6.68 | 6.31 | 5.46 | 5.27 | 1.55 | 6.6 | 9.74 | 8.42 | 7.54 | 8.92
